ERp5 block: inhibitors of ERp5-driven insulin aggregation, primary screen, biochemical, turbidity, absorbance 650 nm, single point; Protein disulfide-isomerase A6 (Homo sapiens), Q15084; 90 min; inhibition, % at 9.99 µM; 0.05% of 350,000 active; AID 651711, 2012;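 active = mean replicate inhibition above about 25%, with every replicate also reaching it, limit read from the data, passing the limit was not always enough; inconclusive = only one of those two criteria met; inactive = neither criterion met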
PDI inh: inhibitors of human PDI, primary screen, biochemical, turbidity, single point, plate reader | Protein disulfide-isomerase (Homo sapiens), P07237 | inhibition, % at 10 µM | 0.052% of 350,000 active | PDI insulin aggregation turbidity, A650, 90 min;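 active = mean inhibition across replicates of 30% or more, whatever share of single replicates reach that level; inconclusive = mean inhibition below 30% while every single replicate reaches 30%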
Target sequence (P07237 whole entry, looked up): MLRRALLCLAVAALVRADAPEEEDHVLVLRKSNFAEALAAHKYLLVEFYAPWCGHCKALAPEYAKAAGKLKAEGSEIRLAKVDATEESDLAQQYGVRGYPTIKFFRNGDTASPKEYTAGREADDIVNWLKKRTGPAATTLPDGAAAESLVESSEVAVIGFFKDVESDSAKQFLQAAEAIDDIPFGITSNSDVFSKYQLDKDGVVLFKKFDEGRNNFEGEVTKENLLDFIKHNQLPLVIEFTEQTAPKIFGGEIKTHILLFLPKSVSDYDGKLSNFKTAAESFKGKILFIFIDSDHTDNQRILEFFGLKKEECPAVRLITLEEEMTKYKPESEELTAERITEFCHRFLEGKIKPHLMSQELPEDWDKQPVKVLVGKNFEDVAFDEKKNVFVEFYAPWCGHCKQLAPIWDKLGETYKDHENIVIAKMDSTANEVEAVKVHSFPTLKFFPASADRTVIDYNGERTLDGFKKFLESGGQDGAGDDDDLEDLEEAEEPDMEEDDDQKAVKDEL
AF4-AF9 inh: inhibitors of AF4 peptide binding to AF9, primary screen, biochemical, AlphaScreen, biotin-AF4 peptide, FLAG-AF9, single point | inhibition, % at 10 µM | 0.47% of 350,000 active | Protein AF-9 (Homo sapiens), P42568;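 active = every replicate reaching a set inhibition limit, whatever the replicate mean, cut at about 25% in these data; inconclusive = mean inhibition reaches that limit but some replicates miss it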
ERAP1 HTS inh: human ERAP1 aminopeptidase inhibitors, primary screen, biochemical, single point, plate reader | inhibition, % at 10.7 µM | AID 652197, 2013 | recombinant ERAP1, Leu-AMC fluorescence, 60 min | 0.15% of 340,000 active;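 active = mean replicate inhibition of at least 30%, or all replicates individually reaching that 30% level; inactive = mean below 30% and not every replicate reaching it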
DENV2 CPE: inhibitors of DENV2 cytopathic effect, primary screen, cell-based, plate reader, single concentration | CPE inhibition, % at 9.99 µM | 1.7% of 350,000 active | DENV2-infected cells, cytopathic effect rescue; in the data active = CPE inhibition above about 20%, passing the limit was not always enough; inconclusive = no clear call, values can overlap the other calls; tested in BHK-21 cells
A number is an active result; 0 = inactive; ? = inconclusive; - = no result given; ! = not confirmed by another sample. Most compounds without a hit are left out; they make up all but 1.8% or so of the library.

SMILES	ERp5 block	PDI inh	AF4-AF9 inh	ERAP1 HTS inh	DENV2 CPE
Cc1ccc(S(=O)(=O)Nc2ccc3c(c2)CC(=O)N([C@@H](C)CO)C[C@H](C)[C@H](CN(C)Cc2ccc(-c4ccccc4)cc2)O3)cc1	0	-	0	0	?
O=C(c1cccnc1)N1C[C@H]2[C@@H](c3ccccc31)[C@H](CO)N2C(=O)Nc1ccc(F)cc1	0	-	0	0	67
C[C@H](CO)N1C[C@H](C)[C@H](CN(C)C(=O)C2CCOCC2)Oc2ncc(Br)cc2C1=O	0	-	0	0	0
COCCN(C(=S)Nc1cc(C)cc(C)c1)C(C)c1cccs1 (stereo unspecified)	0	0	0	0	0
CSc1nc(SCC(=O)O)c2sc3nc(-c4ccccc4)c4c(c3c2n1)CCC4	0	53	0	0	0
N#C[C@@H]1[C@H](c2ccccc2C2=CCCC2)[C@H](CO)N1C(=O)C1CC1	0	-	0	0	22
COc1ccc(S(=O)(=O)Nc2ccc3c(c2)CC(=O)N([C@@H](C)CO)C[C@H](C)[C@H](CN(C)Cc2ccc4c(c2)OCO4)O3)cc1	0	-	0	0	28
COc1ccc(O[C@H]2C=C[C@@H](c3ccccc3)O[C@@H]2CO/N=C(\C)CCN2CCCCc3nc(C)c(C)cc32)cc1	0	-	0	0	36
CCOC(=O)c1ccc(NC(=O)c2nc[nH]c2C(=O)NC[C@H](C)O)cc1	0	0	0	0	80
C[C@H]1CN([C@@H](C)CO)C(=O)c2cc(NS(=O)(=O)c3ccc(F)cc3)ccc2O[C@H]1CN(C)S(=O)(=O)c1ccc(Cl)cc1	0	-	0	0	26.3
N#C[C@H]1[C@@H](c2ccccc2C2=CCCC2)[C@H](CO)N1C(=O)C1CCCC1	0	-	0	0	41
COC(=O)c1cc(=O)n(Cc2cccs2)c(=Nc2ccc(F)cc2)s1	0	-	0	0	0
O=C(Nc1ccc(-c2ccccc2)cc1)c1ccc2c(c1)S(=O)(=O)c1ccccc1C2=O	0	0	0	0	0
COc1c(Cl)cc(Br)c(OC)c1C(=O)NC(=O)Nc1nc(C)cc(C)n1	0	0	0	0	32
COc1cccc(-c2cnc3c(c2)C(=O)N([C@H](C)CO)C[C@@H](C)[C@H](CN(C)Cc2ccccc2)O3)c1	0	-	0	0	27
Cc1cccc(C(=O)c2ccccc2C(=O)O)c1O	-	0	-	-	-
CO[C@@H](CN(C)C(=O)c1cnccn1)[C@H](C)CN([C@@H](C)CO)S(=O)(=O)c1ccc(F)cc1	0	-	0	0	27
Cc1ccc(C(=O)N/C(=C\c2cccs2)C(=O)NCCCn2ccnc2)cc1	-	0	-	-	-
CNC[C@H]1Oc2ccc(NS(=O)(=O)c3ccc(F)cc3)cc2CC(=O)N([C@H](C)CO)C[C@@H]1C	0	-	0	0	0
Cc1ccc(S(=O)(=O)Nc2ccc3c(c2)CC(=O)N([C@@H](C)CO)C[C@H](C)[C@@H](CN(C)Cc2ccc(-c4ccccc4)cc2)O3)cc1	0	-	0	0	0
Cc1noc(C)c1NC(=O)N[C@H]1CC[C@H](CCNC(=O)C2CCC2)O[C@H]1CO	0	-	0	0	0
CC(C)OC(=O)N(C)C[C@H]1OCc2cnnn2CCCC(=O)N([C@H](C)CO)C[C@@H]1C	0	0	0	0	29!
CCCNC(=O)N1C[C@@H]2N[C@H](C1)C2c1ccc(-c2ccccc2C)cc1 (stereo partly specified)	-	-	-	-	27
CCCCCCCCN1C(=O)[C@H](CC(=O)NCc2cccc(C(F)(F)F)c2)C[C@@]2(C(=O)OC)CC(C)(C)CC=C12	0	-	0	0	44
CC(C)NC(=O)N(C)C[C@@H]1Oc2cc(C#C[C@@H](C)O)ccc2S(=O)(=O)N([C@H](C)CO)C[C@H]1C	0	-	0	0	0
SMILES	ERp5 block	PDI inh	AF4-AF9 inh	ERAP1 HTS inh	DENV2 CPE
C[C@@H]1CCCCO[C@H](CN(C)C(=O)Nc2cccc3ccccc23)[C@@H](C)CN([C@H](C)CO)C(=O)c2cc(NC(=O)c3ccncc3)ccc2O1	0	-	0	0	0
COc1ccc2c3c(n(C)c2c1)[C@@H](CO)N(C(=O)C1CC1)CC31CCN(C(=O)CN(C)C)CC1	0	-	0	0	23
CCOc1ccc(NC(=O)CC2C(=O)N(c3ccc(OC)cc3)C(=O)N2CCc2cccs2)cc1 (stereo unspecified)	0	0	0	0	96
CC1CCCCC1NC(=O)Cn1nc(-c2ccccc2)ccc1=O (stereo unspecified)	0	0	27	0	0
CN(C)CC(=O)N1CCCCN2[C@H](CO)[C@H](c3ccc(-c4cccnc4)cc3)[C@@H]2C1	0	-	0	0	22
CS(=O)(=O)c1cccc(-c2nnc(NC(=O)c3ccc(S(=O)(=O)N4CCCC4)cc3)o2)c1	0	0	0	0	61
CN(C)CC(=O)Nc1ccc2c(c1)[C@@H]1C[C@H](CC(=O)NCc3cc(F)ccc3F)O[C@H](CO)[C@@H]1O2	0	-	0	0	0
CC(C)CC#Cc1cnc2c(c1)C(=O)N([C@H](C)CO)C[C@@H](C)[C@H](CN(C)C(=O)C1CCOCC1)O2	0	-	0	0	38
C[C@@H]1CN([C@H](C)CO)C(=O)c2cccc(NS(=O)(=O)c3ccc(F)cc3)c2O[C@H]1CN(C)S(=O)(=O)c1ccc(Cl)cc1	0	-	0	0	0
COCC(=O)N1CCCCN2[C@H](CO)[C@@H](c3ccc(C#Cc4cccnc4)cc3)[C@@H]2C1	0	-	0	0	0
COCC(=O)N1CCCCN2[C@H](CO)[C@H](c3ccc(-c4ccc(F)cc4)cc3)[C@@H]2C1	0	-	0	0	0
COc1ccc(NC(=O)Nc2cccc3c2O[C@@H](CN(C)C(=O)Nc2ccc(F)cc2)[C@H](C)CN([C@H](C)CO)C3=O)cc1	0	-	0	0	0
CCC(=O)N(C)C[C@@H]1Oc2ncc(-c3ccc(C#N)cc3)cc2C(=O)N([C@H](C)CO)C[C@@H]1C	0	-	0	0	70
CCCN1[C@H](C(=O)NC2CCCC2)[C@@H](CO)[C@@H]2Cn3c(ccc(-c4cccnc4)c3=O)[C@@H]21	0	-	0	0	0
COc1ccc(C)cc1N(CC(=O)Nc1ccc(S(=O)(=O)N2CCOCC2)cc1)S(C)(=O)=O	0	0	0	0	24
C/C=C/c1ccc(C2[C@H]3CNC[C@@H]2N3S(=O)(=O)c2ccccc2C)cc1 (stereo partly specified)	0	-	0	0	20.4!
O=C(Nc1ccc(F)cc1)Nc1ccc2c(c1)[C@@H]1C[C@@H](CC(=O)N3CCOCC3)O[C@H](CO)[C@@H]1O2	0	-	0	0	0
COCC(=O)Nc1ccc2c(c1)C(=O)N(C)C[C@H](OC)[C@H](C)CN(Cc1ccccn1)[C@@H](C)CO2	0	-	0	0	0
Cc1cccc(S(=O)(=O)N2C[C@@H](O)COC[C@@H]3O[C@H](CC(=O)NCc4ccncn4)CC[C@H]32)c1	0	-	0	0	0
C[C@@H]1CN([C@H](C)CO)S(=O)(=O)c2ccc(C3=CCCC3)cc2O[C@@H]1CN(C)Cc1ccccc1F	0	-	0	0	0
O=C(C[C@@H]1C=C[C@@H](NC(=O)c2ccncc2)[C@H](CO)O1)Nc1ccccc1	0	-	0	0	35

Bioassay records deposited in PubChem by Broad Institute.
